# Assay outcomes: PubChem, National Center for Advancing Translational Sciences (NCATS)
# Shown is part of a subset that was picked to be rich in hits.
# Methyltransferases = Primary Screen for Target Class Profiling of Small Molecule Inhibitors of Methyltransferases. calls only at 40 µM. purified enzyme, MTase-Glo SAH luminescence; hits give low values. actives 3.9% (n = 25,000); call rule not given here
#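 Each enzyme was reacted with SAM and its substrate, with compounds tested once at 40 uM; SAH formed was read by MTase-Glo luminescence.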
# Active calls of the source: *; i = inactive; + = active, no number; ! = a repeat was not active. On the % scale 0 is the no-effect control and ±100 the full control effect.
SMILES,Methyltransferases
CN1Cc2nc(OCc3ccc(F)cc3)ccc2OCC1=O,i
CC1(C(=O)NC2CCCCCCC2)Cn2c(ccc2-c2ccco2)C(=O)N1Cc1ccco1 (stereo not drawn),i
C=C1C(O[C@@H]2O[C@H](CO)[C@@H](O)[C@H](O)[C@@H]2O)CC2C(C)(C)C(O)CCC2(C)C1CC/C(C)=C\CO (stereo partly drawn),+
Cn1ncc(N2CCCC(C(=O)NCCCc3ccccc3)C2)cc1=O (stereo not drawn),i
Cn1nc(C(=O)N2CCC3(CC2)CC(Cc2nc(C4CC4)no2)CCO3)c2ccccc21 (stereo not drawn),i
Cc1ccc(S(=O)(=O)c2nnn3c2nc(N2CCC(N4CCCCC4)CC2)c2ccccc23)cc1C,+
Cc1cc(C)cc(NS(=O)(=O)c2ccc3c(c2)NC(=O)CC(=O)N3)c1,i
CC(CCc1ccccc1)N1C(=O)c2ccccc2CC1(C)C(=O)NC1CCCCCCC1 (stereo not drawn),i
CC(C)(O)c1ccc2c(c1)ncn2-c1cccc(-c2ccccc2C#N)c1,+
CC(C)(O)C(=O)N1CCN(c2ccc(C(F)(F)F)c(C3=C(c4c[nH]c5ccccc45)C(=O)NC3=O)c2)CC1,+
Cc1cc(C[C@@H]2COC[C@@H]2NC(=O)c2cnn3cc(CCO)cnc23)on1,i
C=CCCC(CN1CCOCC1)Oc1ccc(Cn2ccnc2)cn1 (stereo not drawn),i
CC1CCN(CCCNC(=O)CCc2nnc3n(Cc4ccc(Cl)cc4)c(=O)c4ccccc4n23)CC1,+
CC1=C(C(=O)O)N2C(=O)[C@@H](NC(=O)C(N)c3ccccc3)[C@H]2SC1 (stereo partly drawn),i
CN(C)CCCNc1nc(CN2CCN(C(c3ccc(Cl)cc3)c3ccc(Cl)cc3)CC2)nc2ccccc12,+
COC(=O)C1=C(C)NC(C)=C(C(=O)OC)C1c1cccc(NC(=O)NCCCN2CCC(c3cccc(OC)c3)CC2)c1,+!
COc1ccc(Nc2nc3c(S(=O)(=O)c4ccc(F)cc4)nnn3c3ccccc23)c(OC)c1,i
CCN1CCN(Cc2ccc(NC(=O)Nc3ccc(Oc4cc(NC)ncn4)cc3)cc2C(F)(F)F)CC1,+
O=C1CCN(Cc2c[nH]c3ccccc23)CCCC(C(=O)NCc2ccccc2)CCN1 (stereo not drawn),i
O=C(NCc1ccccc1)c1ccc2c(=O)n(-c3cccc(C(F)(F)F)c3)c(=S)[nH]c2c1,i
CS(=O)(=O)c1ccc(-c2cnc(N)c(C(=O)Nc3ccccc3)n2)cc1,i
CN1CCc2cc(Cl)c(O)cc2[C@@H](c2ccccc2)C1,i
Cc1cccc(NC(=O)Cn2nc3n(CC(C)C)c(=O)c4ccc(C(=O)NCC(C)C)cc4n3c2=O)c1,i
CCOC(=O)c1cc2n(n1)CC(C)(C(=O)NCc1ccc(F)cc1)N(Cc1ccc(SC)cc1)C2=O (stereo not drawn),i
COc1ccc2c(c1)CCC1C2CC[C@@]2(C)C1CC[C@@H]2NCCCCCCN1C(=O)CCC1=O (stereo partly drawn),i
SMILES,Methyltransferases
O=c1ccc2c(OCCCCc3ccccc3)c3ccoc3cc2o1,i
CC(C)(O)CCc1ccc(OCc2cc(-c3cccc(OC(F)F)c3)c3ncccc3c2)cc1,i
CCN1CC(C(=O)N(C)Cc2ccc(Oc3ccccc3)cc2)CCC1=O (stereo not drawn),i
COc1ccc(-c2cnc(NC(=O)Cc3ccc(F)cc3)c3c2CCO3)cn1,i
O=C1c2ccccc2C(=O)c2cc(S(=O)(=O)NC3CCCCC3)ccc21,i
O=C1NC(=O)/C(=C/c2ccc3nccnc3c2)S1,i
CC1(C(=O)NC2CCCCCC2)Cn2c(nc3ccccc32)C(=O)N1CCN1CCOCC1 (stereo not drawn),i
COc1ccc(CNC(=O)N2CCCCC2c2nc(-c3cnccn3)n[nH]2)cc1 (stereo not drawn),i
C[C@H](Oc1ccc(S(C)(=O)=O)cc1C(=O)N1CCN(c2ncc(C(F)(F)F)cc2F)CC1)C(F)(F)F,i
Cc1[nH]nc2ccc(-c3cncc(OC[C@@H](N)Cc4ccccc4)c3)cc12,+
Fc1ccccc1Nc1ccnc(N2CC3CCC(C2)N3CC(F)(F)F)n1,i
O=C(Cc1c(F)cccc1F)Nc1cc(OCc2ccc(Cl)cc2)ccn1,i
COc1ccc2c(c1)OCC(CNC(=O)c1ccc(-c3nnn(C)n3)cc1)C2 (stereo not drawn),i
CC(C)OC(=O)C(C)(C)Oc1ccc(C(=O)c2ccc(Cl)cc2)cc1,i
CNC(=O)c1cc[nH]c1C1CCCN(C(=O)c2ccc(Cn3cncn3)o2)C1 (stereo not drawn),i
CCC(C)NC(=O)c1ccc2c(=O)n(C)c3nnc(SCC(=O)c4ccc(OC)cc4)n3c2c1 (stereo not drawn),i
Cc1ccc(CCNC(=O)c2ccc3c(=O)[nH]c4c(C(=O)NC5CCCC5)sc(=S)n4c3c2)cc1,i
O=C(c1ccccc1)c1c(O)cc(O)cc1O[C@@H]1O[C@H](CO)[C@@H](O)[C@H](O)[C@H]1O,+
CC(=O)Nc1ccc(OCC(=O)NCc2ccccc2C)nc1,i
C=C(C)C(=O)OC1CC2(C)OC(=CC2=O)C(=C)CC2OC(=O)C(=C)C12 (stereo not drawn),i
C=C[C@H]1[C@H](O[C@@H]2O[C@H](CO)[C@@H](O)[C@H](O)[C@H]2O)OC=C(C(=O)OC)[C@H]1CC(=O)O,i
COc1cccc(CNc2nc3c(-c4ccccc4)nnn3c3ccccc23)c1,i
COc1ccc(-c2nnc3n2CCN([S+](=O)([O-])c2c(C)noc2C)C3)cc1,i
COc1cc(N2CCC(N3CCN(C)CC3)CC2)ccc1Nc1ncc(Cl)c(-c2c[nH]c3ccccc23)n1,+
CC(C)(C)n1cnc2cccnc21,i
SMILES,Methyltransferases
CC[C@H](C)C(=O)O[C@H]1C[C@@H](C)C=C2C=C[C@H](C)[C@H](CC[C@@H]3C[C@@H](O)CC(=O)O3)[C@H]21,i
COc1ccc(CNC(=O)c2ccc3c(=O)nc4c(-c5cccc(F)c5)n[nH]n4c3c2)cc1,i
CCCC1c2ccc(C)n2CCN1C(=O)NCc1ccc(F)cc1 (stereo not drawn),i
COc1ccc(NC(=O)N2CCCC(CN3CCC(C)CC3)CC2)cc1 (stereo not drawn),i
COc1ccccc1CNC(=O)CCc1nnc2n(Cc3ccc(C)cc3)c(=O)c3ccccc3n12,i
NC(=O)c1cccc(CC2CCN(C(=O)c3ccnc(-n4cnnc4)c3)C2)c1 (stereo not drawn),i
CNCCN(C)C(=O)C1CCCN(C2CCN(C3Cc4ccccc4C3)CC2)C1 (stereo not drawn),i
CCC(O)C1CCN(C(=O)c2cnn3cc(CN(CC)CC)cnc23)CC1 (stereo not drawn),i
Nc1c(S(=O)(=O)O)cc(Nc2ccc(Nc3nc(Cl)nc(Nc4ccc(S(=O)(=O)O)cc4)n3)c(S(=O)(=O)O)c2)c2c1C(=O)c1ccccc1C2=O,+
CNC(=O)[C@@H]1CN(C(=O)c2ccc(F)c(Cl)c2)C[C@H]1COC,i
